# Experimental data: PMC5540273 (PLoS ONE, 2017)
# System: FLT3-autoinhibited
# Details: concentration: 1 μM, replicates: in singlicate; n = 1
# 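Note: KINOMEscan kinase panel screen.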
row,SMILES,%Inh [%]
1,Fc1ccc(-c2ncn(CCCN3CCOCC3)c2-c2cccnc2)cc1 [SB-211743],0
2,COc1cc2ncn(-c3cc(OCc4sccc4Cl)c(C(N)=O)s3)c2cc1OC [GSK448459],0
3,Cl.Nc1ncnc2occ(-c3ccc(NC(=O)Nc4cc(C(F)(F)F)ccc4F)cc3)c12 [SB-707548],83
4,NS(=O)(=O)CCc1cccc(Nc2nccc(-c3c(-c4cccc(NC(=O)c5c(F)cccc5F)c4)nn4ccccc34)n2)c1 [GSK336735],11
5,O=C(NCCNc1ccnc(Nc2ccc(F)cc2)n1)c1cc2ccccc2s1 [GSK1379874],0
6,CCc1ccnc(/C=C/c2n[nH]c3cc(Sc4ccccc4C(=O)NC)ccc23)c1,7
7,CC(C)Oc1ccc2c(-c3ccnc(Nc4ccc(N5CCN(C)CC5)cc4)n3)cnn2n1 [GW696155],70
8,Cc1nnc(-c2ccc3ncc(-c4ccc(S(C)=O)cc4)n3c2)o1 (stereo not drawn),20
9,O=C(NCCNc1ccnc(Nc2ccc(F)cc2)n1)Nc1ccccc1F [GSK1379880],0
10,NS(=O)(=O)c1cccc(-c2ccc3ncc(N4CCOCC4)nc3c2)c1 [GSK1535721],12
11,CN(C(=O)c1ccc(-c2cc(-c3c[nH]nc3-c3ccccn3)ccn2)cc1)C1CCOCC1 [GW810083],0
12,O=C(Nc1cccc(-c2nn3ncccc3c2-c2ccnc(Nc3cccc(C(F)(F)F)c3)n2)c1)c1c(F)cccc1F [GSK299495],0
13,Cc1c(Cn2c(C)nn3c(=O)cc(N4CCOC(C)C4)nc23)cccc1C(F)(F)F (stereo not drawn) [GSK2344444],3
14,NCC(NC(=O)c1cc(-c2cn[nH]c2)c(-c2ccnc3[nH]ccc23)s1)c1ccccc1.O=C(O)C(F)(F)F.O=C(O)C(F)(F)F (stereo not drawn) [GSK1325775],21
15,CC(C)(CN)c1nc(-c2ccc(Cl)c(O)c2)c(-c2ccncc2)[nH]1.O=C(O)C(F)(F)F [SB-477794],0
16,O=C(NCCCN1CCOCC1)c1cccc(Nc2nccc(Nc3ccc(Oc4ccccc4)cc3)n2)c1 [GW663929],33
17,O=C1NC(=O)C(N2CCc3ccccc32)=C1c1cccc(Cl)c1 [SB-408010],21
18,Fc1ccc(-c2ncn(CCCN3CCOCC3)c2-c2ccccn2)cc1 [SB-211742],0

row,SMILES,%Inh [%]
1,N#Cc1ccc(-c2cc(-c3c[nH]nc3-c3ccccn3)ccn2)cc1 [GW693028],0
2,[2H]C([2H])(c1cccc(C(F)(F)F)c1C)n1ccn2c(=O)nc(N3CCOCC3)cc12 [GSK2336394],0
3,COc1ccc(COc2cc(-n3cnc4ccccc43)sc2C(N)=O)cc1 [GSK1024304],0
4,O=c1cc(N2CCOCC2)nc2n(Cc3cccc(C(F)(F)F)c3)ccn12 [GSK2297543],12
5,COC(=O)Nc1nc2cc(Oc3ccc(NC(=O)Nc4cc(F)ccc4F)cc3)ccc2[nH]1.Cl [GW701424],14
6,CN1c2ccc(CNc3ccc(F)cc3)cc2-c2c(cnn2C)S1(=O)=O,0
7,Cc1ccc(NC(=O)c2ccnc(N3CCN(C)CC3)c2)cc1-c1ccc(C(=O)NCC2CC2)cc1 [GW775604],0
8,COc1ccc(Nc2nccc(N3CCC(NC(=O)Nc4cccc(C(C)=O)c4)C3)n2)cc1 (stereo not drawn) [GSK1379731],0
9,Cn1cc(-c2ccc3c(c2)CCN3C(=O)Cc2ccccc2Cl)c2c(N)ncnc21 [GSK2608885],20
10,COc1ccc(Nc2nccc(N3CCC(NC(=O)Nc4cc(C)ccc4C)C3)n2)cc1 (stereo not drawn) [GSK1379741],0
11,COc1cc2c(cc1OCCN1CCN(C)CC1)ncc1c3ccc(C#N)cc3[nH]c21,97.4
12,CSc1ccc(-c2cc3ncnc(SCC(=O)O)c3s2)cc1,0
13,Cc1cccc(Cn2ccn3c(=O)cc(N4CCOCC4)nc23)c1 [GSK2297542],2
14,Nc1nc(-c2ccc3c(N)n[nH]c3c2)cc(N2CCCC2)n1 [GSK2227430],0
15,Cc1cccc(-c2nc(Nc3ccc4ncsc4c3)c3ccccc3n2)n1 [GW867588],12
16,CCn1cnc2c(N)ncnc21 [GW345098],0
17,O=C(NOCC1CC1)c1ccc(F)c(F)c1Nc1ccc(I)cc1Cl,0

# System: FLT3
# Details: concentration: 1 μM, replicates: in singlicate; n = 1
row,SMILES,%Inh [%]
1,Fc1ccc(-c2ncn(CCCN3CCOCC3)c2-c2cccnc2)cc1 [SB-211743],9
2,COc1cc2ncn(-c3cc(OCc4sccc4Cl)c(C(N)=O)s3)c2cc1OC [GSK448459],31
3,Cl.Nc1ncnc2occ(-c3ccc(NC(=O)Nc4cc(C(F)(F)F)ccc4F)cc3)c12 [SB-707548],99.4
4,NS(=O)(=O)CCc1cccc(Nc2nccc(-c3c(-c4cccc(NC(=O)c5c(F)cccc5F)c4)nn4ccccc34)n2)c1 [GSK336735],98.9
5,O=C(NCCNc1ccnc(Nc2ccc(F)cc2)n1)c1cc2ccccc2s1 [GSK1379874],0
6,CCc1ccnc(/C=C/c2n[nH]c3cc(Sc4ccccc4C(=O)NC)ccc23)c1,19
7,CC(C)Oc1ccc2c(-c3ccnc(Nc4ccc(N5CCN(C)CC5)cc4)n3)cnn2n1 [GW696155],98.3
8,Cc1nnc(-c2ccc3ncc(-c4ccc(S(C)=O)cc4)n3c2)o1 (stereo not drawn),4
9,O=C(NCCNc1ccnc(Nc2ccc(F)cc2)n1)Nc1ccccc1F [GSK1379880],0
10,NS(=O)(=O)c1cccc(-c2ccc3ncc(N4CCOCC4)nc3c2)c1 [GSK1535721],0
11,CN(C(=O)c1ccc(-c2cc(-c3c[nH]nc3-c3ccccn3)ccn2)cc1)C1CCOCC1 [GW810083],8
12,O=C(Nc1cccc(-c2nn3ncccc3c2-c2ccnc(Nc3cccc(C(F)(F)F)c3)n2)c1)c1c(F)cccc1F [GSK299495],41
13,Cc1c(Cn2c(C)nn3c(=O)cc(N4CCOC(C)C4)nc23)cccc1C(F)(F)F (stereo not drawn) [GSK2344444],0
14,NCC(NC(=O)c1cc(-c2cn[nH]c2)c(-c2ccnc3[nH]ccc23)s1)c1ccccc1.O=C(O)C(F)(F)F.O=C(O)C(F)(F)F (stereo not drawn) [GSK1325775],69
15,O=C(NCCCN1CCOCC1)c1cccc(Nc2nccc(Nc3ccc(Oc4ccccc4)cc3)n2)c1 [GW663929],90.7
16,O=C1NC(=O)C(N2CCc3ccccc32)=C1c1cccc(Cl)c1 [SB-408010],0
17,Fc1ccc(-c2ncn(CCCN3CCOCC3)c2-c2ccccn2)cc1 [SB-211742],20

row,SMILES,%Inh [%]
1,N#Cc1ccc(-c2cc(-c3c[nH]nc3-c3ccccn3)ccn2)cc1 [GW693028],0
2,[2H]C([2H])(c1cccc(C(F)(F)F)c1C)n1ccn2c(=O)nc(N3CCOCC3)cc12 [GSK2336394],12
3,COc1ccc(COc2cc(-n3cnc4ccccc43)sc2C(N)=O)cc1 [GSK1024304],4
4,O=c1cc(N2CCOCC2)nc2n(Cc3cccc(C(F)(F)F)c3)ccn12 [GSK2297543],0
5,COC(=O)Nc1nc2cc(Oc3ccc(NC(=O)Nc4cc(F)ccc4F)cc3)ccc2[nH]1.Cl [GW701424],99.2
6,CN1c2ccc(CNc3ccc(F)cc3)cc2-c2c(cnn2C)S1(=O)=O,36
7,Cc1ccc(NC(=O)c2ccnc(N3CCN(C)CC3)c2)cc1-c1ccc(C(=O)NCC2CC2)cc1 [GW775604],0
8,COc1ccc(Nc2nccc(N3CCC(NC(=O)Nc4cccc(C(C)=O)c4)C3)n2)cc1 (stereo not drawn) [GSK1379731],34
9,Cn1cc(-c2ccc3c(c2)CCN3C(=O)Cc2ccccc2Cl)c2c(N)ncnc21 [GSK2608885],99.3
10,COc1ccc(Nc2nccc(N3CCC(NC(=O)Nc4cc(C)ccc4C)C3)n2)cc1 (stereo not drawn) [GSK1379741],0
11,COc1cc2c(cc1OCCN1CCN(C)CC1)ncc1c3ccc(C#N)cc3[nH]c21,98.6
12,CSc1ccc(-c2cc3ncnc(SCC(=O)O)c3s2)cc1,0
13,Cc1cccc(Cn2ccn3c(=O)cc(N4CCOCC4)nc23)c1 [GSK2297542],11
14,Nc1nc(-c2ccc3c(N)n[nH]c3c2)cc(N2CCCC2)n1 [GSK2227430],0
15,Cc1cccc(-c2nc(Nc3ccc4ncsc4c3)c3ccccc3n2)n1 [GW867588],2
16,CCn1cnc2c(N)ncnc21 [GW345098],13
17,O=C(NOCC1CC1)c1ccc(F)c(F)c1Nc1ccc(I)cc1Cl,0
